KCNQ2 enhance: potentiators of rat KCNQ2 potassium channel; O88943; CHO-K1 KCNQ2, FluxOR thallium flux fluorescence; active compounds read high; B-score at 10 µM; hit rate 0.54% among 310,000;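 active = fluorescence ratio B-score at least 3 SD of library B-scores, with initial fluorescence B-score within 3 of them, cut at about 5.3 in these data; same plate scores as AID 2156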;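 also: B-score of peak minus minimum over baseline fluorescence ratio after K+ and Tl+ stimulus; positive B-score means potentiation of KCNQ2 with more thallium influx and brighter signal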
KCNQ2 inh: blocks the rat KCNQ2 potassium channel | B-score at 10 µM | hit rate 1.1% among 310,000 | AID 2156 | CHO-K1 KCNQ2, FluxOR thallium flux, 20 min; active compounds read low;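 active = fluorescence ratio B-score at most minus 3 library SDs, with starting brightness B-score within 2 library SDs, cut at about -5.5 in these data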
Kir21 confirm: confirmation of mouse Kir2.1 potassium channel inhibitors | shares compounds with KCNQ2 enhance | Tl flux remaining, % of negative control (active compounds read low), % at 10 µM | Kir2.1-expressing cells, FluxOR thallium flux fluorescence; active compounds read low | hit rate 41% among 2,300 | AID 2032;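 active = Primary-screen hit whose thallium flux fell at least 3 control SD below untreated wells in both duplicates, with normal baseline fluorescence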;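 also: 0% = blank wells without stimulus and 100% = stimulated no-compound controls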
HEK293 Tl flux: parental HEK293 activity in Kir2.1 inhibitor counter-screen; parental HEK293 cells, FluxOR thallium flux fluorescence; 0% = unstimulated blank wells; shares compounds with KCNQ2 enhance; FluxOR signal as % of negative control (100 = no effect), % at 10 µM; hit rate 19% among 2,300;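 active = dye signal at least 3 control SD above or below untreated wells in both duplicates, raw fluorescence within 3, either direction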;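 also: percent is based on the flux ratio of peak minus minimum fluorescence over baseline F0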
CHO-K1 ctr: alters thallium flux in parental CHO-K1 cells, KCNQ2 counter-screen. activity increase over 3SD of controls, % at 10 µM. FluxOR thallium flux fluorescence; zero = vehicle mean+3SD, 100% = vehicle-minus-blank window. hit rate 43% among 1,200. shares compounds with KCNQ2 enhance;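 active = signal rise of at least 3 SD above the untreated control mean, in both duplicate wells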;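 also: counter screen of KCNQ2 potentiator hits so any rise reflects channel-independent effects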
KCNQ1 pot spec: tests whether KCNQ2 potentiators also act on human KCNQ1 | activation over 3SD threshold, % at 10 µM | shares compounds with KCNQ2 enhance | CHO KCNQ1 stable, FluxOR thallium flux fluorescence; beyond 3SD, as % of vehicle-control signal | hit rate 28% among 1,200 | AID 2283;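 active = fluorescence ratio rise of at least 3 SD of vehicle wells above their mean, in both replicate wells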;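 also: 0% = vehicle mean plus 3 SD and 100% = vehicle minus unstimulated blank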
KCNQ2 pot confirm: rat KCNQ2 channel potentiator confirmation; potentiation, less the hit threshold, % at 10 µM; shares compounds with KCNQ2 enhance; CHO-KCNQ2 cells, FluxOR thallium flux fluorescence; hit rate 68% among 1,200;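 active = fluorescence ratio rising 3 SD or more over the vehicle control mean in both replicates, plus primary screen hit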;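 also: peak minus minimum thallium fluorescence divided by baseline after K/Tl stimulus; 0% = vehicle mean plus 3 SD and 100% = vehicle minus unstimulated blank difference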
Kir2-1 sel: mouse Kir2.1 off-target activity of KCNQ2 potentiators | AID 2345 | activity over 3SD threshold, % at 10 µM | HEK293 Kir2.1, FluxOR thallium flux fluorescence | shares compounds with KCNQ2 enhance | hit rate 2% among 1,200;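 active = fluorescence ratio rise of at least 3 SD above the vehicle-control mean, seen in both replicates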;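 also: 0% = vehicle mean plus 3 SD and 100% = vehicle minus no-stimulus blank window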
KCNQ2 W236L MoA: rat KCNQ2 W236L mutant potentiation by KCNQ2 potentiators; shares compounds with KCNQ2 enhance; CHO KCNQ2-W236L, automated patch clamp current; current increase over 3SD of negative controls (%), active compounds read high, % at 25 µM; hit rate 10% among 940; AID 2558;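 active = current increase at least 3 SD of the untreated controls above them in both duplicate recordings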
Target sequence (O88943 whole entry W236L, looked up): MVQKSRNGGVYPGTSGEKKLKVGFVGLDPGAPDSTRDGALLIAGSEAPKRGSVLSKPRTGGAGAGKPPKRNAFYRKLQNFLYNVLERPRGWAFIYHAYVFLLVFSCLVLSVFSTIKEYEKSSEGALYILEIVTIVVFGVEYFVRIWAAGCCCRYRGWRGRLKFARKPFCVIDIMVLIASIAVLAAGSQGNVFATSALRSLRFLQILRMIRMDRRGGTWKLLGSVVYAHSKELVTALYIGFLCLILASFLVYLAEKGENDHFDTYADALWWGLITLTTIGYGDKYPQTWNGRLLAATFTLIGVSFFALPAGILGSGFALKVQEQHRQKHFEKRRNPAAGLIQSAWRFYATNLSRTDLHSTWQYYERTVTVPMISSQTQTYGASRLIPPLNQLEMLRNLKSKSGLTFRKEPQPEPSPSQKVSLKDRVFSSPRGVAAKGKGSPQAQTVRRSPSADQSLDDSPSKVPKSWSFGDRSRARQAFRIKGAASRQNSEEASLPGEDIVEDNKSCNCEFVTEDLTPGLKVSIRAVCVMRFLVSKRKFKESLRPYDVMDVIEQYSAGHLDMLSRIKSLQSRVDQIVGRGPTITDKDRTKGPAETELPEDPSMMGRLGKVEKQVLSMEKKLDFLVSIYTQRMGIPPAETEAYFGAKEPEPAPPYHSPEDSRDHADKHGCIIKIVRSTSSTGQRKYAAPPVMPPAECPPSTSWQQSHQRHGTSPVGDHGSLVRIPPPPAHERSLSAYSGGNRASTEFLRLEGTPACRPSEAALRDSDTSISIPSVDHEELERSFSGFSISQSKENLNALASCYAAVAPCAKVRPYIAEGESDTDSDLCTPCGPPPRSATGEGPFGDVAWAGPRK
Starred values were filed as active, the others as inactive; i = inactive; x = not tested or not shown. Hits are enriched below; roughly 1.6% of the tested compounds scored in any of these assays.

SMILES	KCNQ2 enhance	KCNQ2 inh	Kir21 confirm	HEK293 Tl flux	others
C=CCN(c1nc(C)cc(OC)n1)S(=O)(=O)c1ccccc1	x	i	55%*	72%*
CCOCc1cn(CC(=O)c2ccc([N+](=O)[O-])cc2)c(C)nc1=N	x	i	i	i
CCOC(=O)c1cnc2c(OC)cccc2c1Oc1ccccc1	x	i	48%*	i
O=C(Nc1nnc(-c2ccc(Br)cc2)o1)c1cccc(N2C(=O)CCC2=O)c1	x	i	x	x
CCn1cc(CCC(=O)NC(C)c2ccccc2)c2ccccc21 (configuration not stated)	0.65	i	i	i
CC(C)n1cnc2c(N(C)c3ccccc3)nc(N(CCN(C)C)Cc3ccccc3)nc21	x	i	48%*	i
CC(=O)n1c(-c2ccccc2)c(CO)c2ccccc21	0.08	i	x	x
CCOc1ccc(N2C(=O)C3C4C=CC([C@H]5CC45)[C@@H]3C2=O)cc1 (some centres not stated)	x	i	x	x
FC(F)(F)c1cccc(CN2CCC(c3cc(-c4cccs4)n[nH]3)CC2)c1	x	i	x	x
CCCCCCNC(=O)CC(c1ccccc1)c1cc(Br)ccc1O (configuration not stated)	29*	i	i	i	CHO-K1 ctr=-3;KCNQ1 pot spec=-28;KCNQ2 pot confirm=64*;Kir2-1 sel=-43;KCNQ2 W236L MoA=i
Cc1cccc(CC(=O)NC2CCN(C)CC2)c1	x	i	x	x
CCOC(=O)CSc1nc(Cc2ccccc2)nc2ccccc12	x	i	70%*	i
CCn1c(SCc2cccc(F)c2)nnc1-c1ccncc1	0.79	i	x	x
CC(C)(C)c1nn(-c2ccccc2)c2[nH]c(=O)c(C=O)cc12	6.8*	i	i	i	CHO-K1 ctr=4.4*;KCNQ1 pot spec=12*;KCNQ2 pot confirm=-5;Kir2-1 sel=-42
COc1ccc(CNC(=O)c2nc(S(=O)(=O)Cc3ccccc3)ncc2Cl)cc1	x	i	x	x
COC(=O)CSc1[nH]c2ccc(Br)cc2c1[N+](=O)[O-]	6.5*	i	i	i	CHO-K1 ctr=-22;KCNQ1 pot spec=-13;KCNQ2 pot confirm=-24;Kir2-1 sel=-23
CC1=CCC2C(=O)N(c3ccc(OC(=O)c4ccco4)cc3)C(=O)C2C1 (configuration not stated)	x	i	64%*	128%*
CN1CCN(Cc2c(O)ccc3occ(C(=O)c4ccccc4)c23)CC1	1.6	i	x	x
Cc1cccc(/C(N)=N/OC(=O)Cc2ccccc2)c1	3	i	x	x
Cc1c(C(=O)NC2CCN(Cc3ccccc3)C2)oc2ccc(Br)cc12 (configuration not stated)	x	i	60%*	i
COc1ccc(NC(=O)CC2CCCC2)cc1S(=O)(=O)N1CCCCC1	1.6	i	x	x
O=CN1CCN(C(=O)CC(c2ccccc2)c2cc(Br)ccc2O)CC1 (configuration not stated)	0.56	i	x	x
COc1cc(/C=C/C(=O)NCc2ccccn2)cc(OC)c1OC	0.13	i	x	x
Cn1c(C(=O)N(Cc2ccccc2)Cc2cccs2)cc2sccc21	x	i	x	x
O=C1NC(c2ccccc2O)Nc2ccccc21 (configuration not stated)	x	i	x	x
Cc1nn(C)cc1C(=O)Nc1cc(Oc2ccc(Cl)cc2)cc([N+](=O)[O-])c1	x	i	x	x
CCN(CC1CCCN(CCc2cccc(OC)c2)C1)C(=O)c1ccoc1 (configuration not stated)	1.3	i	x	x
Cc1noc(C)c1C(=O)OCC(=O)c1c[nH]c2ccccc12	x	i	x	x
CCN(CCNCC(O)COc1ccccc1C(C)C)c1cccc(C)c1 (configuration not stated)	x	i	33%*	i
O=C(Nc1ccc(OCc2ccccc2)cc1)c1cccnc1	0.6	i	x	x

Compound activity deposited in PubChem BioAssay by Johns Hopkins Ion Channel Center.
